Assay [1] in a line: viability loss with induced miR-34 in A549 – imaging, A549 dox-inducible miR-34, nuclei and caspase counts, primary screen (AID 1347080). To be noted: A549 miR-34 inducible, Hoechst nuclei count, 48 h.
Assay [2] is described as follows: MELAS cybrid and Rieske KO viability enhancers – cell-based, MELAS cybrids, Rieske KO mouse fibroblasts, CellTiter-Glo, primary screen (AID 1508586;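 active = mean z-score across replicates of 1.96 or higher in either the MELAS or the Rieske mutant cell line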;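 note: z relative to plate mean and SD of compound and empty wells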). Particulars: low glucose.
The mark [3] stands for this setting: stronger effect = lower value, cell number ratio, induced over uninduced.
Where [4] appears, read: measured here: relative caspase fold change +Dox/-Dox.
[5] abbreviates: measured here: total cells with miR-34 induction, stronger effect = lower value.
[6] abbreviates: measured here: total cells without miR-34 induction.
The mark [7] stands for this setting: MELAS cybrid survival, CellTiter-Glo 48 h, stronger effect = higher value.
Where [8] appears, read: Rieske KO mouse fibroblast survival, CellTiter-Glo 72 h.

Among the data in PubChem BioAssay are fold change, cell count and z-score values, retold here.

The structures appear in SMILES notation. Active and inactive are the calls of the source.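 Rule for the calls, unless noted: active = compounds whose cell count with miR-34 switched on is under 0.7 times the count with it off; inactive = the rest.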
Note: test concentration not given here.

Turning to `CCC1OC(=O)C(C)C(OC2C[C@@](C)(OC)C(O)C(C)O2)C(C)C(OC2OC(C)CC(N(C)C)C2O)[C@](C)(O)CC(C)C(=NOCOCCOC)C(C)C(O)[C@]1(C)O` (stereo partly specified), the results for the fold change in assay [1] (setting [3]) and in assay [1] (setting [4]) were 0.909 (inactive) and 0.933, respectively. For the same compound, the results for the cell count in assay [1] (setting [5]) and in assay [1] (setting [6]) were 9240 and 10200, respectively. Besides, the z-score was -0.34 (inactive) in assay [2] (setting [7]) and 0.815 in assay [2] (setting [8]).

As to `CC1O[C@@H](OC2C(O)C[C@H](OC3C(O)C[C@H](OC4CC[C@@]5(C)[C@H](CC[C@@H]6[C@H]5CC(O)[C@]5(C)C(C7=CC(=O)OC7)CC[C@]65O)C4)OC3C)OC2C)CC(O)C1O` (stereo partly specified), the fold change in assay [1] (setting [3]) was 0.837 (inactive); in assay [1] (setting [4]) it was 0.829. For the same compound, the cell count in assay [1] (setting [5]) turned out to be 400; in assay [1] (setting [6]), 478. Besides, the results for the z-score in assay [2] (setting [7]) and in assay [2] (setting [8]) were 0.348 (inactive) and -0.197, respectively.

Regarding `C=C1C(=O)[C@@]23C(O)[C@H]1CCC2[C@]12CO[C@]3(O)C(O)[C@@H]1C(C)(C)CCC2O` (stereo partly specified), the fold change in assay [1] (setting [3]) is 0.94 (inactive); in assay [1] (setting [4]), 0.647. Moreover, the cell count is 8410 in assay [1] (setting [5]) and 8940 in assay [1] (setting [6]). In addition, the values for the z-score in assay [2] (setting [7]) and in assay [2] (setting [8]) were -0.553 (inactive) and -0.438, respectively.

Regarding `CON=C(C(=O)N[C@@H]1C(=O)N2C(C(=O)O)=C(CSC(=O)c3ccco3)CS[C@H]12)c1csc(N)n1`, the fold change in assay [1] (setting [3]) is 0.943 (inactive); in assay [1] (setting [4]), 1.19. Besides, the cell count in assay [1] (setting [5]) was found to be 9660; in assay [1] (setting [6]), 10200. For the same compound, the z-score in assay [2] (setting [7]) is -0.295 (inactive); in assay [2] (setting [8]) it was 0.108.

`CN1CC(=O)N2C(c3ccc4c(c3)OCO4)c3[nH]c4ccccc4c3C[C@@H]2C1=O` (stereo partly specified): the fold change in assay [1] (setting [3]) is 0.882 (inactive); in assay [1] (setting [4]), 0.922. In addition, the cell count in assay [1] (setting [5]) stood at 6530; in assay [1] (setting [6]), 7410. Besides, the z-score was -0.417 (inactive) in assay [2] (setting [7]) and 0.533 in assay [2] (setting [8]).

Regarding `CCC1=CC2CN(C1)Cc1c([nH]c3ccccc13)[C@@](C(=O)OC)(c1cc3c(cc1OC)N(C)[C@@H]1[C@@]34CCN3CC=C[C@@](CC)(C(OC(C)=O)[C@]1(O)C(=O)OC)[C@@H]34)C2` (stereo partly specified), the fold change in assay [1] (setting [3]) is 1.11 (inactive); in assay [1] (setting [4]), 0.608. Moreover, the cell count was 1810 in assay [1] (setting [5]) and 1620 in assay [1] (setting [6]). Further, the z-score in assay [2] (setting [7]) is 2.06 (active); in assay [2] (setting [8]), -0.337.

Take `CC1(C)OC2C[C@H]3[C@@H]4CCC5=CC(=O)C=C[C@]5(C)[C@]4(F)C(O)C[C@]3(C)[C@@]2(C(=O)CO)O1` (stereo partly specified): the fold change in assay [1] (setting [3]) was 0.812 (inactive); in assay [1] (setting [4]) it was 1.01. Further, the cell count in assay [1] (setting [5]) came out at 5100; in assay [1] (setting [6]), 6270. Also, the z-score is -0.349 (inactive) in assay [2] (setting [7]) and -0.501 in assay [2] (setting [8]).

For `COc1cc2ncnc(Nc3ccc(F)c(Cl)c3)c2cc1NC(=O)C=CCN1CCCCC1`, the fold change in assay [1] (setting [3]) is 1.12 (inactive); in assay [1] (setting [4]) it was 0.707. The results for the cell count in assay [1] (setting [5]) and in assay [1] (setting [6]) were 3310 and 2960, respectively. Besides, the results for the z-score in assay [2] (setting [7]) and in assay [2] (setting [8]) were -0.496 (inactive) and -1.94, respectively.

Consider `CCCC(Nc1nc(-c2ccc(NC(=O)NCC)c(OC)c2)ncc1C)c1cccnc1` (stereo unspecified), for which the fold change in assay [1] (setting [3]) is 1.06 (inactive); in assay [1] (setting [4]) it was 0.656. For the same compound, the cell count came to 1450 in assay [1] (setting [5]) and 1370 in assay [1] (setting [6]). Also, the z-score in assay [2] (setting [7]) was 2.93 (active); in assay [2] (setting [8]), -1.09.

`COc1cc2c(c(OC)c1OC)-c1c(cc3c(c1OC)OCO3)CC(C)C(C)C2` (stereo unspecified): the fold change in assay [1] (setting [3]) is 0.915 (inactive); in assay [1] (setting [4]), 1.02. For the same compound, the cell count in assay [1] (setting [5]) was determined as 7770; in assay [1] (setting [6]), 8490. Further, the z-score is -0.0751 (inactive) in assay [2] (setting [7]) and -0.149 in assay [2] (setting [8]).

`C[C@]12CC[C@H]3c4ccc(O)cc4CC[C@H]3[C@@H]1CCC2OC(=O)CCC1CCCC1` (stereo partly specified): the fold change in assay [1] (setting [3]) was 0.984 (inactive); in assay [1] (setting [4]), 0.876. Also, the cell count in assay [1] (setting [5]) was 8050; in assay [1] (setting [6]) it was 8180. Also, the z-score in assay [2] (setting [7]) is -0.17 (inactive); in assay [2] (setting [8]), -0.155.

Turning to `CC(=O)ON=C1C(=O)N(Cc2cc(Cl)ccc2Cl)c2ccc(Cl)cc21`, the results for the fold change in assay [1] (setting [3]) and in assay [1] (setting [4]) were 0.848 (inactive) and 0.441, respectively. In addition, the cell count in assay [1] (setting [5]) is 7100; in assay [1] (setting [6]), 8370. The results for the z-score in assay [2] (setting [7]) and in assay [2] (setting [8]) were -0.0209 (inactive) and 1.12, respectively.

Take `CCN=C1N[C@@H]2C(O)C(O)C(CO)O[C@@H]2S1` (stereo partly specified): the fold change in assay [1] (setting [3]) was 0.935 (inactive); in assay [1] (setting [4]) it was 0.487. In addition, the cell count in assay [1] (setting [5]) was 8710; in assay [1] (setting [6]), 9320. The results for the z-score in assay [2] (setting [7]) and in assay [2] (setting [8]) were -0.533 (inactive) and -0.988, respectively.

With `CC(C)(C)c1cc(C=C(C#N)C(N)=S)cc(C(C)(C)C)c1O`, the fold change is 0.89 (inactive) in assay [1] (setting [3]) and 0.706 in assay [1] (setting [4]). The cell count in assay [1] (setting [5]) was 3790; in assay [1] (setting [6]) it was 4260. In addition, the z-score in assay [2] (setting [7]) was -0.383 (inactive); in assay [2] (setting [8]), -0.375.

Take `CC1CC(=O)NN=C1c1ccc(NN=C(C#N)C#N)cc1` (stereo unspecified): the fold change in assay [1] (setting [3]) was 0.851 (inactive); in assay [1] (setting [4]), 1.15. The cell count in assay [1] (setting [5]) was 8280; in assay [1] (setting [6]), 9730. Besides, the z-score was -0.305 (inactive) in assay [2] (setting [7]) and -0.733 in assay [2] (setting [8]).

In the case of `Cc1ccc(CNc2ncnc3ccc(-c4ccc(CO)o4)cc23)o1`, the figures for the fold change in assay [1] (setting [3]) and in assay [1] (setting [4]) were 0.916 (inactive) and 0.52, respectively. Besides, the results for the cell count in assay [1] (setting [5]) and in assay [1] (setting [6]) were 7510 and 8210, respectively. Moreover, the figures for the z-score in assay [2] (setting [7]) and in assay [2] (setting [8]) were -0.414 (inactive) and 0.153, respectively.

With `CNC(C)C(=O)NC(C(=O)N1CCCC1C(=O)Nc1snnc1-c1ccccc1)C1CCCCC1` (stereo unspecified), the fold change in assay [1] (setting [3]) is 0.982 (inactive); in assay [1] (setting [4]) it was 0.55. Also, the cell count amounted to 8360 in assay [1] (setting [5]) and 8510 in assay [1] (setting [6]). Moreover, the values for the z-score in assay [2] (setting [7]) and in assay [2] (setting [8]) were -0.276 (inactive) and -0.145, respectively.

`NC(=O)c1cnc(NC2CCCCC2N)nc1Nc1cccc(-n2nccn2)c1` (stereo unspecified): the fold change in assay [1] (setting [3]) is 0.82 (inactive); in assay [1] (setting [4]), 0.778. Besides, the cell count in assay [1] (setting [5]) was 1580; in assay [1] (setting [6]) it was 1920. For the same compound, the z-score in assay [2] (setting [7]) is -0.344 (inactive); in assay [2] (setting [8]), -1.57.

`c1ccc(NCc2ccc(CNc3ccccn3)cc2)nc1`: the fold change in assay [1] (setting [3]) was 0.944 (inactive); in assay [1] (setting [4]) it was 0.525. Further, the cell count in assay [1] (setting [5]) worked out at 7360; in assay [1] (setting [6]), 7790. In addition, the z-score in assay [2] (setting [7]) was -0.161 (inactive); in assay [2] (setting [8]), -0.0229.

For the compound `COc1cc(CCc2cc(NC(=O)c3ccc(N4CC(C)NC(C)C4)cc3)n[nH]2)cc(OC)c1` (stereo unspecified), the fold change is 0.767 (inactive) in assay [1] (setting [3]) and 0.948 in assay [1] (setting [4]). For the same compound, the cell count in assay [1] (setting [5]) came to 4590; in assay [1] (setting [6]), 5980. Moreover, the z-score was -0.509 (inactive) in assay [2] (setting [7]) and -1.9 in assay [2] (setting [8]).

`O=C(Nc1ncc(SCCN2CCCC2)s1)[C@]1(c2ccc(S(=O)(=O)C3CC3)cc2)CC1C1CCCCC1` (stereo partly specified): the results for the fold change in assay [1] (setting [3]) and in assay [1] (setting [4]) were 0.954 (inactive) and 1.22, respectively. Further, the cell count amounted to 5020 in assay [1] (setting [5]) and 5260 in assay [1] (setting [6]). Moreover, the z-score is -0.306 (inactive) in assay [2] (setting [7]) and -0.0398 in assay [2] (setting [8]).
